Pf growth 48h: Primary qHTS for delayed death inhibitors of the malarial parasite plastid, 48 hour incubation; P. falciparum luciferase growth in erythrocytes, 48 h; Potency, µM (series often up to 28.7 µM), inactives show at the top dose activity change, negative = inhibition, usual class: inhibitors; 310,000 tested, 5.9% active; AID 504832, 2011; note: % is set by controls: 0 for no effect and ±100 for the full control effect
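Luminescence readout; reporter = integrated firefly luciferase in P. falciparum. RBC culture at 2% hematocrit, 0.1% parasitemia final, 37 C/5% CO2; decreased signal taken as growth inhibition.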
NS1 inh: qHTS Assay for Inhibitors of Influenza NS1 Protein Function; Potency, µM (doses to about 46.1 µM), inactives show at the highest dose activity, positive = more growth; 270,000 tested, 0.4% active; AID 2326, 2010; calls by dose curve; note: actives are rising curves; nearly all actives have a fitted effect of over 50% in size
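A cell-based growth assay was used: compounds that relieve NS1-induced slow growth of budding yeast raise OD600. Assay medium was yeast nitrogen base with ammonium sulphate and -URA supplement, pH 6.0, with 2% galactose.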
Pf growth 96h: Primary qHTS for delayed death inhibitors of the malarial parasite plastid, 96 hour incubation; AID 504834, 2011; Potency, µM (titrated, usually from 28.7 µM), for inactives: at the highest dose activity change, negative = inhibition, hits mostly inhibitors; 320,000 tested, 6.9% active; P. falciparum luciferase reporter growth, 96 h; note: % is set by controls: 0 for no effect and ±100 for the full control effect
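96 h incubation, 37 C, 5% CO2, of luciferase-reporter P. falciparum-infected RBCs (2% hematocrit, 0.05% parasitemia final) with test compounds; endpoint luminescence.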
AMA1-RON2 inh: qHTS for Inhibitors of AMA1-RON; Towards Development of Antimalarial Drug Lead: Primary Screen. 360,000 tested, 0.2% active. AlphaScreen AMA1-biotinylated RON2 peptide binding. Plasmodium falciparum AMA1 (3D7) - RON2 peptide interaction. Potency, µM (top dose mostly 58.2 µM), inactives show at the top dose activity change, negative = inhibition, hits mostly inhibitors;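 note: 0% = vehicle wells and -100% = peptide control; nearly all actives have a fitted effect of over 45% in size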
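AMA1 (3D7) with his tag at 25 nM final met compounds first, then biotinylated RON2 peptide at 25 nM; detection used donor plus acceptor beads, 10 µg/mL apiece, read by AlphaScreen after 30 min at room temperature.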
Sm TGR block: qHTS Assay for the Inhibitors of Schistosoma Mansoni Peroxiredoxins; 360,000 tested, 3% active; purified TGR, DTNB reduction, TNB absorbance 405 nm; Potency, µM (doses to about 114 µM), for the others: at the top dose activity change, negative = inhibition, most hits filed as inhibitors; Schistosoma mansoni thioredoxin glutathione reductase (TGR), Q962Y6; note: % is set by controls: 0 for no effect and ±100 for the full control effect; nearly all actives have a fitted effect of over 60% in size
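Kinetic colorimetric format: TGR-catalysed, NADPH-driven DTNB reduction monitored via TNB absorbance. Enzyme dispensed at 20 nM; compound exposure 15 min at room temperature before reaction start.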
An asterisk follows results filed as active; ? = inconclusive; nt = not tested or not shown; [ ] = dose if it differs, or a comment. An excerpt weighted towards active compounds, which were near 11% of everything screened. Unless noted, calls come from the whole dose curve; as a rule, active = well fitted curve in the direction sought with a large enough effect; inconclusive = small, poorly fitted or top-dose-only effect, or another doubt; inactive = no such curve, though single readings can be large; an effect the other way counts as inactive or inconclusive. Potency is the fitted concentration of half-maximal effect.

SMILES	Pf growth 48h	NS1 inh	Pf growth 96h	AMA1-RON2 inh	Sm TGR block
COc1ccc(CNC(=O)Cn2c(=O)c3cccn3c3ccccc32)cc1	nt	nt	nt	nt	-6%
CC(C)NC(=O)c1cc(C(=O)c2cc(Cl)ccc2O)coc1=N	-21%	-11%	?	-15%	6%
O=c1c2cc(N3CCOCC3)ccc2[nH]c(=S)n1CCCN1CCCCCC1	?	13%	25%	23%	?
O=C(CSCc1ccc([N+](=O)[O-])cc1)Nc1ccccc1C(=O)O	2%	3%	9.3µM*	15%	-4%
CCOC(=O)c1cnn(-c2cccc(Cl)c2)c1C1CCN(C(=O)OC(C)(C)C)CC1	nt	nt	nt	nt	-1%
O=C1NC(Cc2c[nH]c3ccccc23)C(=O)N1CCOc1ccc(F)cc1 (stereo unspecified)	6%	1%	4%	-3%	-7%
COc1cccc(-n2c(O)c(C=NCc3ccc4c(c3)OCO4)c(=O)[nH]c2=O)c1	2%	2%	-11%	-3%	0%
O=C(C1=C[C@@H](c2ccc(C(F)(F)F)cc2)C[C@@H](OCCCCO)O1)N1CCN(Cc2ccccc2)CC1	?	-4%	?	-4%	?
COCCn1nnnc1C(c1ccccc1)N1CCN(c2ccccc2)CC1 (stereo unspecified)	-27%	3%	?	?	-18%
COc1cc2c(cc1NC(=O)CN1CCN(S(=O)(=O)c3ccc(C)cc3)CC1)oc1ccccc12	6%	14%	17%	1%	-6%
O=C1CSC(=S)N1c1ccc(F)c(Cl)c1	?	-80%	12µM*	69%	0%
c1ccc(Cn2nnnc2CN2CCN(c3ncccn3)CC2)cc1	-9%	-8%	4.7µM*	19%	-1%
Cc1ncc(C(O)c2ccc(N(C)C)cc2)n1Cc1ccccc1 (stereo unspecified)	nt	nt	nt	-21%	nt
CC(CNC(=O)c1cc(-c2ccccc2)n[nH]1)c1ccccc1 (stereo unspecified)	nt	nt	nt	nt	-5%
Cc1cccc(CSc2nc(N)c(C#N)c(-c3cccs3)c2C#N)c1	13µM*	11%	?	5%	0%
Cc1nc(C)c(-c2nnc(-c3ccccc3Cl)o2)cc1C(=O)NN	?	21%	?	85%	0%
O=C(CC1CC2CCC1C2)OCC(=O)c1c[nH]c2ccccc12 (stereo unspecified)	?	-138%	5.2µM*	?	15%
CN(C(=O)CSc1ccc(S(=O)(=O)N2CCCCC2)cn1)c1ccccc1	?	nt	12µM*	-3%	-15%
Cc1cc(N)c2ccccc2[n+]1CCCCCCCCCC[n+]1c(C)cc(N)c2ccccc21	0.18µM*	-51%	-100%[12.8 µM]	nt	nt
Cc1ccc(C)c(N(C(=O)c2snc(C(N)=O)c2N)C(C(=O)NCC2CCCO2)c2ccc(C)o2)c1 (stereo unspecified)	?	-8%	20%	14%	-19%
O=C(Cn1ncc2c(=O)oc3ccccc3c21)NCc1ccc(Cl)cc1	nt	nt	nt	nt	-7%
c1ccc(CCc2cccnc2)nc1	nt	-4%	nt	nt	nt
CCCn1c(N2CCN(CC(=O)c3c(C)n(C)c4ccccc34)CC2)nc2c1c(=O)[nH]c(=O)n2C	0.083µM*	5%	134%	-3%	-14%
COc1ccc([C@H]2C[C@H](n3cc(-c4ccc(F)cc4)nn3)[C@@H](O)CN2CC2CCCCC2)cc1	nt	nt	nt	-13%	nt
COc1ccccc1C(=O)Nc1nsc(-c2ccccc2)n1	-7%	-59%	-1%	-3%	-4%
SMILES	Pf growth 48h	NS1 inh	Pf growth 96h	AMA1-RON2 inh	Sm TGR block
O=C(N/N=C/C=C/c1ccco1)c1ccncc1	-7%	-1%	96%	33%	28µM*
CN(Cc1ccccc1)S(=O)(=O)c1ccc2c(c1)n(C)c(=O)c(=O)n2C	26%	0%	21%	-2%	9%
CCc1cccc(C)c1NC(=O)COCc1cc(-c2ccc3c(c2)OCO3)on1	nt	nt	nt	nt	-2%
CN(C(=O)c1cnccn1)c1nnc(-c2cccnc2)s1	nt	-3%	nt	nt	nt
Cc1[nH][nH]c(=O)c1C(c1ccc(-c2cccc(Cl)c2)o1)c1c(C)[nH][nH]c1=O	65%	-1%	?	23%	7.1µM*
OC(CN1c2ccccc2Sc2ccccc21)Cn1nnc2ccccc21 (stereo unspecified)	4.7µM*	-150%	?	-16%	8%
O=c1[nH]c(Cc2ccccc2)nc2c1oc1ccccc12	?	4%	15%	-5%	17%
Cc1ccccc1OCCC(=O)N(CC(C)C)c1c(N)n(Cc2ccccc2)c(=O)[nH]c1=O	12µM*	nt	?	17%	0%
Cc1ccnc(NC(c2cccnc2)c2ccc3cccnc3c2O)c1 (stereo unspecified)	?	0%	17%	-80%	nt
COc1ccc(C(Cl)=C(c2ccc(OC)cc2)c2ccc(OC)cc2)cc1	9.3µM*	-10%	?	-3%	-1%
COC(=O)[C@@]12CCCCN1[C@H](c1ccc(-c3ccc(F)cc3)cc1)[C@H]1C(=O)N(C)C(=O)[C@H]12	nt	nt	nt	-4%	nt
COc1cc2c(cc1OC)C(C(=O)N(C)Cc1ccccc1)C(c1cccnc1)N(C)C2=O (stereo unspecified)	8%	nt	3.7µM*	19%	-1%
COc1ccc2c(c1)OC[C@H]1[C@H]2N2C(=O)c3cc(OC)ccc3NC(=O)[C@@]2(C)[C@H]1c1ccccc1	5.2µM*	nt	6.6µM*	44%	3%
CC1Oc2ccccc2C=C1/C=N/NC(=O)c1ccccc1O (stereo unspecified)	3.7µM*	-8%	?	94%	-11%
COc1cc2c(cc1OC)C(COc1ccc3c(C)cc(=O)oc3c1)N(C(=O)c1ccc(C)c(C)c1)CC2 (stereo unspecified)	nt	nt	nt	nt	7%
CCOC(=O)/C(C#N)=C/c1c(N2CCN(C)CC2)nc2c(C)cccn2c1=O	9%	4%	4%	8%	-24%
Cc1cc(Br)ccc1NC(=O)CN(C)C(=O)c1ccccc1OCc1c(C)noc1C	nt	nt	nt	-6%	nt
CCOc1ccccc1NC(=O)CSC1=C(C#N)C(c2ccco2)C(C(=O)Nc2nc3ccccc3s2)=C(C)N1 (stereo unspecified)	9.3µM*	14%	?	-1%	-15%
CC(C)C[C@H](NC(=O)c1[nH]cnc1C(=O)Nc1ccc(CNC(=O)OC(C)(C)C)cc1)C(=O)OC(C)(C)C	8.3µM*	?	6.6µM*	183%	40%
CC(NC(=O)Cn1nc(C(=O)O)c2ccccc2c1=O)C12CC3CC(CC(C3)C1)C2 (stereo unspecified)	-2%	-41%	-36%[1.15 µM]	-6%	4%

Screening data deposited in PubChem BioAssay by National Center for Advancing Translational Sciences (NCATS).
